Assay outcomes from PubChem.
JMJD2A Tudor inh = blocks the human JMJD2A Tudor domain | Potency, µM (series often up to 114 µM), most hits filed as inhibitors | AID 504339 | AlphaScreen JMJD2A-Tudor / H3K4me3 peptide binding | 390,000 tested, 4.4% active | O75164; further: nearly all actives have a fitted effect of over 50% in size
VDR inhibitor = inhibitors of human vitamin D receptor; P11473; VDR-SRC2-3 peptide fluorescence polarization, 2 h; Potency, µM, actives largely listed as inhibitors; 400,000 tested, 0.93% active
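FP read-out; VDR + SRC2-3 coactivator peptide; 23 nl compound by pintool; 2 h RT incubation; reagents held at 4 deg C, protected from light.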
BAZ2B inh = inhibitors of human BAZ2B bromodomain; Q9UIF8; AlphaScreen BAZ2B-H3K14Ac peptide displacement; Potency, µM (doses to about 114 µM), hits mostly inhibitors; 360,000 tested, 4.4% active; further: nearly all actives have a fitted effect of over 60% in size
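Compounds, titrated to a top concentration of 110 uM, were incubated 30 min at room temperature with preformed BAZ2B/acetyl-K14 H3 peptide complex (50 nM each). Proximity signal was measured by AlphaScreen after 20 min with beads.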
G9a inh = inhibitors of human histone lysine methyltransferase G9a; G9a H3K9 monomethylation, AlphaScreen, 2 h; Potency, µM (series often up to 102 µM), most hits filed as inhibitors; 350,000 tested, 8.8% active; further: nearly all actives have a fitted effect of over 75% in size
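Readings reflect AlphaScreen signal from monomethyl-H3K9 antibody detection. HMT at 20 nM; substrate b-H3K9 500 nM; cofactor SAM 20 uM; 2 h RT reaction; compounds tested as titrations in qHTS with 15 min preincubation.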
PLK1 PBD inh = blocks phosphopeptide binding to human PLK1 polo-box domain. P53350. Potency, µM, hits mostly inhibitors. 360,000 tested, 2.8% active. Plk1 PBD binding of FITC phosphopeptide, fluorescence polarization; further: series mostly up to about 57 µM; nearly all actives have a fitted effect of over 65% in size
HP1b binding inh = HP1-beta chromodomain-methylated histone interaction inhibition; P83916; AlphaScreen HP1-beta / biotin-H3K9me3 peptide binding; Potency, µM (doses to about 114 µM), usual class: inhibitors; 390,000 tested, 0.56% active; AID 540317; further: nearly all actives have a fitted effect of over 70% in size
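AlphaScreen: HP1-beta (50 nM) preformed 30 min with biotin-H3(1-18)K9me3 peptide (50 nM) in PBS pH 7.4, 0.01% Tween-20. Compound added for 30 min at RT, then streptavidin donor/nickel chelate acceptor beads (10 ug/mL) for 30 min.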
Each line names hits and unclear results; the compound was inactive in the other large screens. Compounds with a hit are over-represented: about 11% of the library has one in this group of screens. The call rests on the fitted dose curve; in most records, active means well fitted curve in the direction sought with a large enough effect; inconclusive means small, poorly fitted or top-dose-only effect, or another doubt; inactive means no such curve, though single readings can be large; an effect the other way counts as inactive or inconclusive.

O=C(CC1S/C(=N/N=C/c2c[nH]c3ccc(OCc4ccccc4)cc23)NC1=O)Nc1ccccc1 (stereo not drawn)	none
COc1cc(C(=S)N2CCCC2)cc(Cl)c1OCC(=O)Nc1ccc(C)cc1C	JMJD2A Tudor inh inconclusive, VDR inhibitor inconclusive, BAZ2B inh inconclusive, G9a inh 7.9µM, PLK1 PBD inh 8.4µM, HP1b binding inh inconclusive
CCn1c(C(=O)NCc2cc(Br)ccc2OC)cc2oc3ccccc3c21	none (no result: PLK1 PBD inh)
Cc1cc2oc(C(=O)Nc3cccc(-c4nc5ccccc5o4)c3)c(C)c2cc1Cl	none (no result: PLK1 PBD inh)
COc1ccccc1OCC(O)CN1CCN(C(=O)c2ccccc2)CC1 (stereo not drawn)	none
S=C(c1ccc(Br)cc1)N1CCCC1	G9a inh 45µM, PLK1 PBD inh inconclusive
Cc1ccc(OCC(=O)Nc2c(Cl)ccc3nsnc23)cc1C	none (no result: PLK1 PBD inh)
COc1ccc2[nH]cc(CCO)c2c1	none (no result: JMJD2A Tudor inh, BAZ2B inh, PLK1 PBD inh, HP1b binding inh)
COc1ccc(CCNC(=O)C(=O)NCCCN2CCOCC2)cc1	none
C#CCOCCOCCOCCNc1nc(N2CCN(C(=O)CCCCCCCCCCNC(=O)[C@H](CO)n3cc(CCCSC)nn3)CC2)nc(N2CCN(C(=O)CCCCCCCCCCNC(=O)[C@@H]([C@H](C)O)n3cc(C)nn3)CC2)n1	none (no result: JMJD2A Tudor inh, VDR inhibitor, PLK1 PBD inh, HP1b binding inh)
CCOc1ccc2nc(SCC(=O)Nc3ccc4[nH]c(=O)[nH]c4c3)[nH]c2c1	BAZ2B inh inconclusive, G9a inh 40µM
O=C(Nc1nnc(SCc2ccc(F)cc2)s1)c1cccnc1Cl	G9a inh inconclusive
CCN1CCCC1Cn1cnc2c([nH]c3cccc(Cl)c32)c1=O (stereo not drawn)	G9a inh 32µM
COc1ccc(CN(CC(O)COc2cccc3[nH]cc(C)c23)C(C)(C)C)cc1 (stereo not drawn)	JMJD2A Tudor inh 50.1µM, BAZ2B inh inconclusive, G9a inh inconclusive, HP1b binding inh inconclusive
O=C(C[n+]1ccccc1)N/N=C/c1cc(Br)cc(Br)c1O	JMJD2A Tudor inh 22.4µM, BAZ2B inh 10µM
O=c1cc(O)c2ccccc2n1Cc1ccccc1F	none
C/C(=C\C[Si](C)(C)C)CC[C@H](O)C1=CCCCC1=O	none (no result: JMJD2A Tudor inh, BAZ2B inh, G9a inh, PLK1 PBD inh, HP1b binding inh)
CCOc1ccccc1-n1cc2c(c1-c1ccc(OC)cc1)c(=O)n(C)c(=O)n2C	G9a inh inconclusive (no result: PLK1 PBD inh)
Cc1ccc(C(=O)NC(c2ccccc2)C(Cl)Cl)cc1 (stereo not drawn)	G9a inh 50µM
CCC(C)(C)n1nnnc1C(c1ccc(O)cc1)N1CCc2ccccc2C1 (stereo not drawn)	JMJD2A Tudor inh 89.1µM, VDR inhibitor inconclusive, G9a inh 2.51µM, HP1b binding inh inconclusive
Cc1ccc(C(=O)CSc2nc3c([nH]2)c(=O)n(C)c(=O)n3C)cc1	G9a inh 40µM
COc1ccccc1/C=C/CN1CCCCC1	JMJD2A Tudor inh 1.4µM, BAZ2B inh 79µM, G9a inh 28µM, HP1b binding inh inconclusive
C#CCOCCOCCOCCNc1nc(N2CCN(C(=O)CCCCCCCCCCNC(=O)[C@H]([C@@H](C)CC)n3cc(CCCCN=C(N)N)nn3)CC2)nc(N2CCN(C(=O)CCCCCCCCCCNC(=O)[C@H]([C@@H](C)CC)n3cc(CCCCN=C(N)N)nn3)CC2)n1	BAZ2B inh 50µM (no result: JMJD2A Tudor inh, VDR inhibitor, PLK1 PBD inh, HP1b binding inh)
CCN(Cc1ccncc1)Cc1nc(Cc2ccccc2Cl)no1	none
COc1cccc(-c2nc(N3CCCCC3)c3ccccc3n2)c1O	JMJD2A Tudor inh 35µM, HP1b binding inh inconclusive (no result: BAZ2B inh, G9a inh)
Cc1cccc(-n2c(C)nc3cc(C(=O)NCc4ccc5c(c4)OCO5)ccc32)c1	BAZ2B inh inconclusive, G9a inh 44.7µM
O=C(NN1C(=O)/C(=C/c2ccc(O)c(O)c2)SC1=S)c1ccccc1	JMJD2A Tudor inh 13µM, BAZ2B inh 5.6µM, G9a inh 6.3µM, HP1b binding inh inconclusive
Cc1ccc(NC(=O)/C(C#N)=C/c2cc(C)n(-c3ccc(Br)cc3)c2C)cc1C	none (no result: PLK1 PBD inh)
Cc1cc2oc(C(=O)N(Cc3ccco3)Cc3ccccc3Cl)c(C)c2cc1C	none (no result: PLK1 PBD inh)
CCC(=O)Nc1ccc(Cl)c(NC(=S)NC(=O)c2cc3ccccc3o2)c1	none
COCCCN1C(=O)c2oc3ccccc3c(=O)c2C12C(=O)N(C)c1ccccc12 (stereo not drawn)	none (no result: PLK1 PBD inh)
COc1ccc(N2CCN(CCCNC(=O)c3sc4ncccc4c3-n3cccc3)CC2)cc1	JMJD2A Tudor inh 40µM, BAZ2B inh 35µM, G9a inh 16µM (no result: PLK1 PBD inh)
CCOc1ccccc1CN(CCc1ccc2c(c1)OCO2)Cc1cc(OC)c(OC)cc1OC	JMJD2A Tudor inh 5.62µM, BAZ2B inh 44.7µM, G9a inh 0.708µM, HP1b binding inh inconclusive (no result: PLK1 PBD inh)
CCNc1ncc2nc(-c3ccccc3)c(=O)n(CCOC)c2n1	none (no result: JMJD2A Tudor inh, BAZ2B inh, PLK1 PBD inh, HP1b binding inh)
O=C1CN(C(=O)COC(=O)c2c(F)cccc2Cl)c2ccccc2N1	none (no result: BAZ2B inh, G9a inh)
COC(=O)c1ccc2c(c1)NC(=O)CS2	G9a inh 39.8µM, PLK1 PBD inh 21.2µM
Clc1ccc(-c2csc(=Nc3ccccc3)n2Cc2ccc3c(c2)OCO3)cc1	JMJD2A Tudor inh inconclusive, BAZ2B inh inconclusive, G9a inh 12.6µM, HP1b binding inh inconclusive (no result: PLK1 PBD inh)
CC(=O)c1cccc(-n2nnnc2SCC(=O)N2CCCC2)c1	G9a inh 56.2µM
O=C(O)c1ccc(/C=N/NC(=O)c2cc3c(ccc4ccccc43)o2)cc1	JMJD2A Tudor inh inconclusive, BAZ2B inh 71µM, G9a inh inconclusive, PLK1 PBD inh inconclusive
Cc1cccc(Nc2n[nH]c(=S)s2)c1C	JMJD2A Tudor inh 5.6µM, BAZ2B inh 45µM, G9a inh inconclusive, PLK1 PBD inh 30µM, HP1b binding inh inconclusive
CCN(CC)S(=O)(=O)c1ccc(OC(C)C)c(NC(=O)c2c3c(nc4ccccc24)CCN(Cc2ccccc2)C3)c1	none
Cc1occc1-c1nnc(SCC(=O)c2ccc(F)cc2)n1Cc1ccco1	VDR inhibitor inconclusive, BAZ2B inh 50µM, G9a inh 10µM
CS/C(N)=N/N=C/c1cc(Br)cc(Br)c1O	BAZ2B inh 13µM
Cc1ccc(CNC(=O)CSc2ncc(C(=O)Nc3ccccc3)c(=O)n2C)cc1	none
COc1cc(C(=S)N2CCCCC2)ccc1OCC(=O)Nc1ccc(F)cc1	G9a inh inconclusive
CCOc1ccc(S(=O)(=O)c2cc3cccc(OCC)c3oc2=O)cc1	none (no result: PLK1 PBD inh)
COc1ccc(C(=O)NC(=S)N(Cc2ccccc2)Cc2ccccc2)cc1	JMJD2A Tudor inh 56µM, BAZ2B inh 8.9µM, HP1b binding inh inconclusive
CCSc1nnc([C@@H]2CCCN2C(=O)OC(C)(C)C)o1	G9a inh 50µM
COc1cc(CC(=O)NC(c2ccccc2)c2ccccc2)cc(OC)c1OC	JMJD2A Tudor inh inconclusive, VDR inhibitor inconclusive, PLK1 PBD inh 21µM
CC1CCCN(c2nc(N(C)c3ccccc3)nc(N)c2[N+](=O)[O-])C1 (stereo not drawn)	JMJD2A Tudor inh inconclusive, BAZ2B inh inconclusive, G9a inh 32µM, HP1b binding inh inconclusive
CC(C)C[C@@H](CC(=O)N[C@@H](CCC(=O)O)CC(=O)O)NC(=O)[C@@H]1CNCC[C@H]1NC(=O)C[C@@H](NC(=O)C[C@H](Cc1c[nH]c2ccccc12)NC(=O)[C@@H]1CNCC[C@H]1N)C(C)C	none (no result: JMJD2A Tudor inh, BAZ2B inh, G9a inh, PLK1 PBD inh, HP1b binding inh)
Cc1c(Cl)cccc1-c1ccc(C(=O)Nc2ccc(F)cc2)o1	BAZ2B inh inconclusive (no result: PLK1 PBD inh)
Cc1ccc(S(=O)(=O)Nc2ccc(NS(=O)(=O)c3ccc(C)cc3)c3ncccc23)cc1	none (no result: VDR inhibitor, BAZ2B inh, G9a inh, PLK1 PBD inh, HP1b binding inh)
